Results published in PubChem BioAssay (EPA / NIEHS).
Results filed as inconclusive are left out. Activity calls are given as the source filed them. How the source made its calls: active means hit-call score of the fitted dose curve at least 0.9, where 1 is the maximum; inconclusive means response in the unintended direction; inactive means score below 0.9.

Tests used:
[1] = target: Luciferin 4-monooxygenase (Photinus pyralis) (UniProt P08659); assay: CCTE_Simmons_QuantiLum_inhib_2: CCTE's Firefly Luciferase Inhibition Assay, Simmons Lab (AID 2283767);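 on AC50: potency for inhibitors that lower luciferase luminescence relative to DMSO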
Sequence of Luciferin 4-monooxygenase (Photinus pyralis) (P08659 whole entry, looked up): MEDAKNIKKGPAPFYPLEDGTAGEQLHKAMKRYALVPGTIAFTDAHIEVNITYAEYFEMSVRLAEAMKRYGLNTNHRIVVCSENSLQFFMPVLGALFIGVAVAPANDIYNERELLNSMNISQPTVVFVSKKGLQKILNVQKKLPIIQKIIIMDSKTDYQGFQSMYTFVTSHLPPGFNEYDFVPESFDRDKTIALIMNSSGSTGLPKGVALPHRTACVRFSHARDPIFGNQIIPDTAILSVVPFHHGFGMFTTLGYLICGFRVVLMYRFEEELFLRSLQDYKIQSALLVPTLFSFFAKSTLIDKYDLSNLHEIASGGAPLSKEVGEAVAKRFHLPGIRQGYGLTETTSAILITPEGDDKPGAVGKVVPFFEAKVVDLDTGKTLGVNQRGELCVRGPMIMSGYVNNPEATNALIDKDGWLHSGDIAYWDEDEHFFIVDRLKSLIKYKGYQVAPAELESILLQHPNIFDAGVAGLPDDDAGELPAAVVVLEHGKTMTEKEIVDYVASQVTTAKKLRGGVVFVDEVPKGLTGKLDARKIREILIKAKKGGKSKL
In short: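 Cell-free recombinant firefly luciferase (5 ng/well) in 200mM potassium phosphate with 1 mg/ml BSA, 30 min at 37C with 8 concentrations from 5 nM to 87.5 uM [final], 0.5% DMSO. Luminescence read after D-luciferin (150uM)/dATP (147uM) reagent injection, pH 7.8; triplicates.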

[2] = ACEA_AR_agonist_AUC_viability: ACEA Biosciences xCELLigence Real-Time Cell Analysis on Androgen Receptor Agonism for Viability (AID 2283775);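 on AC50: viability read 80 hours after compound addition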
In short: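 Real-time impedance tracking of 22Rv1 growth, readings every 5 min for 5 h then hourly; area-under-curve viability endpoint at 80 hours, relative to DMSO. Compounds at eight concentrations, 1:4 steps, top 100 uM, n = 2.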

[3] = ACEA_AR_antagonist_AUC_viability: ACEA Biosciences xCELLigence Real-Time Cell Analysis on Androgen Receptor Antagonism for Viability (AID 2283776);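 further: 22Rv1 human prostate cancer cells growing on impedance electrode plates; hits lower the growth signal relative to DMSO meaning cytotoxicity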
In short: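 Viability endpoint from label-free cell-index monitoring: 22Rv1 cultures treated with an eight-point 1:4 dilution series starting at 100 uM final, AUC at 80 h fitted against DMSO.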

[4] = STM_H9_NormalizedViability: Cytotoxicity Assessment at 120 hours in the Stemina devTOX quickPredict H9 human embryonic stem cell (hESC)-based Assay (AID 2283784)
In short: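 Pluripotent H9 hESCs were exposed, with chemical and media replaced every 24 h. Viability was read by CellTiter-Fluor fluorescence, background-corrected and normalized to the 0.1% DMSO neutral control per plate. Loss of signal was fitted.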

[5] = ArunA_NOG_NucleusCount: ArunA Biomedical's Neurite Outgrowth (NOG) Assay for Nucleus Count (AID 2283756)
In short: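 Human H9-derived differentiated neurons were exposed for 48 h right after seeding. Hoechst-stained nuclei gated by size and intensity were counted by automated high-content imaging as viable neurons. Loss of signal vs DMSO.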

[6] = ACEA_ER_AUC_viability: ACEA Biosciences xCELLigence Real-Time Cell Analysis on Estrogen Receptor Agonism for Viability (AID 2283782);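 further: continuous compound exposure with impedance area under curve over 80 h; hit means loss of impedance signal meaning reduced cell growth or viability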
In short: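 T-47D human breast cells in phenol red-free RPMI1640 with 10% charcoal-stripped FBS were dosed with an 8-point 1:4 dilution series from 100 uM top final concentration, in duplicate. Impedance-based growth was followed for 80 h; AUC analysed versus DMSO.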

[7] = tested on: chicken Androgen Receptor (AR), gene 422165; assay: ATG_chAR_XSP1: Attagene TRANS-FACTORIAL Multi-Species (XSP1) HepG2 Assay for chicken Androgen Receptor (AR) (AID 2283768)
In short: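 HepG2 cells transiently transfected with multiplexed GAL4-UAS reporter units expressing chimeric chicken AR-Gal4; 3 nM 6-alpha-fluorotestosterone for partial AR stimulation; 24 h after dosing, reporter mRNA by RT-PCR and capillary electrophoresis, gain-of-signal versus DMSO.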

[8] = target: zebrafish Estrogen Receptor (ESR1), esr1 (gene 259252) (UniProt P57717); assay: ATG_zfER1_XSP1: Attagene TRANS-FACTORIAL Multi-Species (XSP1) HepG2 Assay for zebrafish Estrogen Receptor (ESR1) (AID 2283772)
Sequence of zebrafish Estrogen Receptor (ESR1), esr1 (gene 259252) (P57717 whole entry, looked up, the tested form may be a part): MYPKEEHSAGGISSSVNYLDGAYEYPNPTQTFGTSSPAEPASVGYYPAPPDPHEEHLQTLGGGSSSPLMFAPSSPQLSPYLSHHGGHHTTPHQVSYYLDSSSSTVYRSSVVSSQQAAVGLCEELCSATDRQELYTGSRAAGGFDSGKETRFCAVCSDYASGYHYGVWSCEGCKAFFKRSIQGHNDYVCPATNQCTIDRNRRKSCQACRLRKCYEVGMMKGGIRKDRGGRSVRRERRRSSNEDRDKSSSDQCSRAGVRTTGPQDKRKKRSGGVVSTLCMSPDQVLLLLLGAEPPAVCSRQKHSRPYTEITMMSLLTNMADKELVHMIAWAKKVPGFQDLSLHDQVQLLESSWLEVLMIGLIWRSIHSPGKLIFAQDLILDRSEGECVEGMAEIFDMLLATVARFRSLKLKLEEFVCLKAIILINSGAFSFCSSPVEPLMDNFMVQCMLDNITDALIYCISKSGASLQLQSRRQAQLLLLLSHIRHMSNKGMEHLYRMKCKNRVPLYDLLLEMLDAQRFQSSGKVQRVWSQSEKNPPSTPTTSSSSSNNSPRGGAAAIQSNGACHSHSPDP
In short: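 Exogenous chimeric receptor-GAL4 activity is measured in transiently transfected human HepG2 liver cells after 24 h compound exposure. Reporter transcripts are detected by RT-PCR and fluorescent capillary electrophoresis, analysed for signal gain relative to DMSO.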

[9] = tested on: zebrafish Estrogen Receptor (ESR2B), gene 317733; assay: ATG_zfER2b_XSP1: Attagene TRANS-FACTORIAL Multi-Species (XSP1) HepG2 Assay for zebrafish Estrogen Receptor (ESR2B) (AID 2283773)
In short: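 HepG2 cells transiently transfected with multiple GAL4-UAS reporter units expressing chimeric zebrafish ER2b-Gal4; 24 h chemical exposure with 3 nM 6-alpha-fluorotestosterone present. Reporter mRNA measured by RT-PCR and capillary electrophoresis; gain of signal fitted versus DMSO.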

[10] = tested on: frog Estrogen Receptor (ESR2), gene 100174814; assay: ATG_frER2_XSP1: Attagene TRANS-FACTORIAL Multi-Species (XSP1) HepG2 Assay for frog Estrogen Receptor (ESR2) (AID 2283774)
In short: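 HepG2 cells transiently transfected with GAL4-UAS multiplexed reporter units expressing chimeric NR-Gal4 proteins; reporter mRNA measured 24 h after dosing by RT-PCR, FAM labeling, HpaI digestion and capillary electrophoresis. Gain-of-signal relative to DMSO; 3 nM 6-alpha-fluorotestosterone present.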

[11] = tested on: frog Estrogen Receptor (ESR1), gene 398734; assay: ATG_frER1_XSP1: Attagene TRANS-FACTORIAL Multi-Species (XSP1) HepG2 Assay for frog Estrogen Receptor (ESR1) (AID 2283777)
In short: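 Read-out: fluorescent reporter mRNA via RT-PCR, HpaI digestion and capillary electrophoresis, after 24 h chemical exposure of transiently transfected human HepG2 cells expressing exogenous NR-Gal4 chimeras. DMSO served as baseline for positive-direction fitting.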

[12] = tested on: zebrafish Estrogen Receptor (ESR2A), gene 317734; assay: ATG_zfER2a_XSP1: Attagene TRANS-FACTORIAL Multi-Species (XSP1) HepG2 Assay for zebrafish Estrogen Receptor (ESR2A) (AID 2283778)
In short: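 HepG2 cells transiently transfected with multiplexed GAL4-UAS reporter units and chimeric NR-GAL4 receptors; 24 h compound exposure with 3 nM 6-alpha-fluorotestosterone present. Reporter mRNA quantified by RT-PCR and capillary electrophoresis, gain-of-signal fitted relative to DMSO.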

[13] = target: chicken Estrogen Receptor (ESR1), ESR1 (gene 396099) (UniProt P06212); assay: ATG_chERa_XSP1: Attagene TRANS-FACTORIAL Multi-Species (XSP1) HepG2 Assay for chicken Estrogen Receptor (ESR1) (AID 2283779)
Sequence of chicken Estrogen Receptor (ESR1), ESR1 (gene 396099) (P06212 whole entry, looked up, the tested form may be a part): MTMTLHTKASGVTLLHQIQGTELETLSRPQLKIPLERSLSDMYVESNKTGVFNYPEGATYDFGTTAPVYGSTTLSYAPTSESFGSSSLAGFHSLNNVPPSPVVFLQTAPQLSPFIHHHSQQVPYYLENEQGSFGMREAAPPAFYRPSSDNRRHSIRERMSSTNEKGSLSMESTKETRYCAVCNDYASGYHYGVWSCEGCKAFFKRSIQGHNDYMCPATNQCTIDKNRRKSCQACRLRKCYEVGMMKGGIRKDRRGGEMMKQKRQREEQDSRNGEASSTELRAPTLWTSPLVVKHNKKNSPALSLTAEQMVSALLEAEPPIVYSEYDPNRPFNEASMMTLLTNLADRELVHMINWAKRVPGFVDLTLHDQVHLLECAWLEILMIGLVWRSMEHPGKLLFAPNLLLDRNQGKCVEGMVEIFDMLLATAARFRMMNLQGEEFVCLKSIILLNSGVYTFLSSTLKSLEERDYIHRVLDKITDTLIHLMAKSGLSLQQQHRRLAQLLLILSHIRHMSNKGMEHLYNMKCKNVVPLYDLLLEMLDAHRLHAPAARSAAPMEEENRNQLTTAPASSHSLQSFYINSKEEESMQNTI
In short: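 HepG2 cells transiently transfected with multiplexed GAL4-UAS reporter units expressing chimeric NR-Gal4 proteins; 3 nM 6-alpha-fluorotestosterone present. Reporter mRNA measured 24 h after dosing by RT-PCR, FAM labelling, HpaI digest and capillary electrophoresis; gain of signal versus DMSO.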

[14] = target: Estrogen receptor (Homo sapiens) (UniProt P03372); assay: ATG_hERa_XSP1: Attagene TRANS-FACTORIAL Multi-Species (XSP1) HepG2 Assay for human Estrogen Receptor (ESR1) (AID 2283780)
Sequence of Estrogen receptor (Homo sapiens) (P03372 whole entry, looked up, the tested form may be a part): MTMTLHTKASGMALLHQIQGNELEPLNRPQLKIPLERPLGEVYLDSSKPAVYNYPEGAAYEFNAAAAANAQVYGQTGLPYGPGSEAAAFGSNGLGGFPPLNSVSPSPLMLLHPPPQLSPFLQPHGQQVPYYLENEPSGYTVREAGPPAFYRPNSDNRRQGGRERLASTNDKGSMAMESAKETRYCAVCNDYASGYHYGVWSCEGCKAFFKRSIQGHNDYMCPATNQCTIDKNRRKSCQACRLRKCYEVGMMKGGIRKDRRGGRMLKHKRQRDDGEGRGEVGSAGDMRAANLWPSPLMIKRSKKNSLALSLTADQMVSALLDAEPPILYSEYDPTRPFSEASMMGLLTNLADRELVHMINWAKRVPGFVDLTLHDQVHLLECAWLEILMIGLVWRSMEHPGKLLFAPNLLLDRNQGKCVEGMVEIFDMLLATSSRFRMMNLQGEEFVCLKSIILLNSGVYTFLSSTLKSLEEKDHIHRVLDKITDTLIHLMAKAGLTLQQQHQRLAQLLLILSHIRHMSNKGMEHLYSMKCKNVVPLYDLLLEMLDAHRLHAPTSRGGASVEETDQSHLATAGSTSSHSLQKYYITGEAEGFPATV
In short: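 HepG2 cells transiently transfected with GAL4-UAS reporter units and chimeric NR-Gal4 constructs; 24 h after dosing, reporter mRNA quantified by RT-PCR and capillary electrophoresis. Medium contained 3 nM 6-alpha-fluorotestosterone; activity fitted as gain-of-signal versus DMSO.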

[15] = tested on: turtle Estrogen Receptor (ESR1), gene 101933533; assay: ATG_trERa_XSP1: Attagene TRANS-FACTORIAL Multi-Species (XSP1) HepG2 Assay for turtle Estrogen Receptor (ESR1) (AID 2283781)
In short: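 HepG2 cells transiently transfected with GAL4-UAS reporter units and chimeric NR-Gal4 constructs, dosed for 24 h with 3 nM 6-alpha-fluorotestosterone present. Reporter mRNA was quantified by RT-PCR, fluorescent labelling and capillary electrophoresis, with gain of signal fitted relative to DMSO.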

[16] = tested on: turtle Androgen Receptor (AR), gene 101947425; assay: ATG_trAR_XSP1: Attagene TRANS-FACTORIAL Multi-Species (XSP1) HepG2 Assay for turtle Androgen Receptor (AR) (AID 2283786)
In short: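 HepG2 cells transiently transfected with a turtle AR–GAL4 chimera and GAL4-UAS reporter, co-treated with 3 nM 6-alpha-fluorotestosterone for partial stimulation. Reporter mRNA is quantified at 24 h by RT-PCR and capillary electrophoresis, gain-of-signal versus DMSO.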

AR (gene 367) = AR (gene 367) (UniProt P10275); assay: ACEA_AR_agonist_80hr: ACEA Biosciences xCELLigence Real-Time Cell Analysis on Androgen Receptor Agonism for Proliferation (AID 2283783);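 further: hits increase impedance growth signal above DMSO baseline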
Sequence of AR (gene 367) (P10275 whole entry, looked up): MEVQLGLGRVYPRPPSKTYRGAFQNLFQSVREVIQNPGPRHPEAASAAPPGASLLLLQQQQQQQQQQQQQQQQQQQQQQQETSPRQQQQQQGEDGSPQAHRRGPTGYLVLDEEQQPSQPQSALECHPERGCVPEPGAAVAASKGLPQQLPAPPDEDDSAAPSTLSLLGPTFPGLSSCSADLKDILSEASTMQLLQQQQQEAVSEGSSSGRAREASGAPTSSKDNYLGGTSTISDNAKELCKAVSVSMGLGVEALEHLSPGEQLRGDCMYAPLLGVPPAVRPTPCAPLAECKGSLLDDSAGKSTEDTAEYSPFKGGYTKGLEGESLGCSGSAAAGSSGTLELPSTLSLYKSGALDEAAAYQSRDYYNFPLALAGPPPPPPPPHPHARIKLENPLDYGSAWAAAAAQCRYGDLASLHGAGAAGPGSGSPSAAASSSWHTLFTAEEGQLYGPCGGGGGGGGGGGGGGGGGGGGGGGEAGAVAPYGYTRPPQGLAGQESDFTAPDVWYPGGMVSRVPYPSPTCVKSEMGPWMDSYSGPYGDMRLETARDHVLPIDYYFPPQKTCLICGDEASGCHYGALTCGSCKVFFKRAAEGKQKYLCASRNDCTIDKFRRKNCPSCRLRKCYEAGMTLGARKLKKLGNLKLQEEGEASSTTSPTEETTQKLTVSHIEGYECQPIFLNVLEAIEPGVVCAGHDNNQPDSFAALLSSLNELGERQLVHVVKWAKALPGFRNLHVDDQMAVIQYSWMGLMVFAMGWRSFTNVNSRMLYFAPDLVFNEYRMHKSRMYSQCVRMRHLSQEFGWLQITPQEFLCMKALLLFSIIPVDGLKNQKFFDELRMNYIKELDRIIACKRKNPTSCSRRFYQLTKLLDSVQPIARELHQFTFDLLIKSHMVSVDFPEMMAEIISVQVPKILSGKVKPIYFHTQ
In short: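 22Rv1 human prostate cancer cells were seeded after preconditioning in assay medium and monitored overnight, then dosed in an eight-point 1:4 dilution series from 100 uM (≤0.5% DMSO). Impedance-based growth was read at 80 h, gain-of-signal versus DMSO.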

[17] = tested on: zebrafish Androgen Receptor (AR), gene 100005148; assay: ATG_zfAR_XSP1: Attagene TRANS-FACTORIAL Multi-Species (XSP1) HepG2 Assay for zebrafish Androgen Receptor (AR) (AID 2283771)
In short: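 HepG2 cells were transiently transfected with a zebrafish AR-GAL4 reporter system and partially stimulated with 3 nM 6-alpha-fluorotestosterone. Reporter mRNA was measured after 24 h dosing by RT-PCR with capillary electrophoresis, and gain-of-signal was fitted relative to DMSO.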

Measured: AC50

CCOP(=S)(OCC)Oc1nc(Cl)n(C(C)C)n1
inactive: [1] | [2] | [3] | [4]

COc1ccc(-c2ccccc2)cc1NNC(=O)OC(C)C
inactive: [5] | [2] | [3] | [6]
active: [1] 0.556 µM | [4] 45.6 µM

Clc1nc(Cl)nc(Nc2ccccc2Cl)n1
inactive: [2] | [3]
active: [1] 8.85 µM

CCOc1nc(C(Cl)(Cl)Cl)ns1
inactive: [1] | [2] | [3] | [4]

Cc1c(COC(=O)[C@@H]2[C@H](/C=C(\Cl)C(F)(F)F)C2(C)C)cccc1-c1ccccc1
inactive: [7] | [8] | [12] | [13] | [6] | [16]
active: [9] 69.1 µM | [10] 100 µM | [2] 69.3 µM | [3] 31.4 µM | [11] 36.3 µM | [14] 21.8 µM | [15] 19.8 µM

Cc1nc(N(C)C)nc(OC(=O)N(C)C)c1C
inactive: [2]

C=CCOC(=O)C(C)(C)OC(=O)c1cc(-n2c(=O)cc(C(F)(F)F)n(C)c2=O)ccc1Cl
active: [2] 50.5 µM | [3] 50.5 µM

CC1(C)CCC(=Cc2ccc(Cl)cc2)C1(O)Cn1cncn1 (configuration not stated)
inactive: [8] | [2] | [3] | [11] | [12] | AR (gene 367) | [4]
active: [10] 56.6 µM | [13] 3.53 µM | [14] 3.95 µM | [15] 5.79 µM

COCC(C)N(C(=O)CCl)c1c(C)csc1C (configuration not stated)
inactive: [2]
active: [3] 33 µM

Cc1cnc(C2=NC(C)(C(C)C)C(=O)N2)c(C(=O)O)c1 (configuration not stated)
inactive: [1] | [2] | [3] | AR (gene 367)

CCNP(=S)(OC)O/C(C)=C/C(=O)OC(C)C (configuration not stated)
inactive: [1] | [2] | [3] | [4]

CCN(CC)c1nc(C)cc(OP(=S)(OC)OC)n1
active: [2] 87.1 µM | [3] 83.3 µM
inactive: [1] | [6]

CS(=O)(=O)c1ccc(C(=O)C2C(=O)CCCC2=O)c([N+](=O)[O-])c1
inactive: [1] | [4]

CN/C(=N\[N+](=O)[O-])NCc1cnc(Cl)s1
inactive: [2] | [3]

CSC(=O)c1c(C(F)F)nc(C(F)(F)F)c(C(=O)SC)c1CC(C)C
active: [9] 32.3 µM | [10] 0.955 µM | [3] 37.4 µM | [14] 6.12 µM | [6] 81.2 µM
inactive: [17] | [8] | [12] | [13] | [15]
